Measured values published in PubChem BioAssay AID1159580 (chemical genetic matrix, 2015).
The campaign covered roughly 5,500 compounds. About 2,000 (36%) were called active. Roughly 18% stayed inconclusive and do not appear here. No stated cut-off is given here; in the data, active means normalized growth mostly below about 0.91 (no sharp cut-off); inconclusive means no clear call, values can overlap the other calls; inactive means mostly above about 0.92. This is one part of the list.

Assay: chemical genetic growth profiling, strain panel (AID 1159580);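 further: tested at 20 µM; growth read once vehicle control cultures reached saturation at 30 °C; 1 = growth at the plate median or of vehicle wells; lower values mean less growth of the strain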
Details: growth OD

Measured: normalized growth

Oc1c(Cl)cc(Cl)c2cccnc12
active: S. cerevisiae deletion strains, locus YJR066W, strain TOR1, hits give low values -0.00116 | S. cerevisiae deletion strains, locus YJR075W, strain HOC1, hits give low values 0.0672 | S. cerevisiae deletion strains, locus YKL009W, strain mrt4, hits give low values 0.092 | S. cerevisiae deletion strains, locus YKL068W, hits give low values 0.0598 | S. cerevisiae deletion strains, locus YKL085W, strain MDH1 (second series), hits give low values 0.057 | S. cerevisiae deletion strains, locus YKL085W, strain MDH1, hits give low values 0.057 | S. cerevisiae deletion strains, locus YKL160W, strain elf1, hits give low values 0.067 | S. cerevisiae deletion strains, locus YKL190W, strain CNB1, hits give low values 0.0458 | S. cerevisiae deletion strains, locus YKR001C, strain vps1, hits give low values 0.0676 | S. cerevisiae deletion strains, locus YKR026C, strain gcn3, hits give low values 0.0676 | S. cerevisiae deletion strains, locus YKR091W, strain srl3, hits give low values 0.0658 | S. cerevisiae deletion strains, locus YLL001W, strain dnm1, hits give low values 0.0628 | S. cerevisiae deletion strains, locus YLL026W, hits give low values 0.0652 | S. cerevisiae deletion strains, locus YLL041C, strain sdh2, hits give low values 0.0595 | S. cerevisiae deletion strains, locus YLR027C, strain aat2, hits give low values 0.0596 | S. cerevisiae deletion strains, locus YLR039C, strain RIC1, hits give low values 0.0746 | S. cerevisiae deletion strains, locus YLR058C, strain SHM2, hits give low values 0.0468 | S. cerevisiae deletion strains, locus YLR102C, strain apc9, hits give low values 0.0634 | S. cerevisiae deletion strains, locus YLR113W, strain HOG1, hits give low values 0.152 | S. cerevisiae deletion strains, locus YLR221C, strain rsa3, hits give low values 0.0659 | S. cerevisiae deletion strains, locus YLR258W, strain gsy2, hits give low values 0.0626 | S. cerevisiae deletion strains, locus YLR262C, strain YPT6 (second series), hits give low values 0.0862 | S. cerevisiae deletion strains, locus YLR262C, strain YPT6, hits give low values 0.0908 | S. cerevisiae deletion strains, locus YLR268W, strain sec22, hits give low values 0.0715 | S. cerevisiae deletion strains, locus YLR320W, strain mms22, hits give low values 0.0895 | S. cerevisiae deletion strains, locus YLR330W, strain CHS5, hits give low values 0.0519 | S. cerevisiae deletion strains, locus YLR342W, strain FKS1 (second series), hits give low values 0.0706 | S. cerevisiae deletion strains, locus YLR342W, strain FKS1, hits give low values 0.068 | S. cerevisiae deletion strains, locus YLR357W, strain rsc2, hits give low values 0.116 | S. cerevisiae deletion strains, locus YLR370C, strain arc18, hits give low values 0.0682 | S. cerevisiae deletion strains, locus YLR371W, strain rom2, hits give low values 0.0693 | S. cerevisiae deletion strains, locus YLR384C, strain iki3, hits give low values 0.0654 | S. cerevisiae deletion strains, locus YLR418C, strain cdc73, hits give low values 0.106 | S. cerevisiae deletion strains, locus YML016C, strain PPZ1, hits give low values 0.0467 | S. cerevisiae deletion strains, locus YML032C, strain rad52, hits give low values 0.0695 | S. cerevisiae deletion strains, locus YML120C, strain ndi1, hits give low values 0.0608 | S. cerevisiae deletion strains, locus YML124C, strain tub3, hits give low values 0.0633 | S. cerevisiae deletion strains, locus YMR058W, strain fet3, hits give low values 0.0638 | S. cerevisiae deletion strains, locus YMR078C, strain ctf18, hits give low values 0.0725 | S. cerevisiae deletion strains, locus YMR125W, strain sto1, hits give low values 0.0693 | S. cerevisiae deletion strains, locus YMR129W, hits give low values 0.0704 | S. cerevisiae deletion strains, locus YMR205C, strain PFK2, hits give low values 0.087 | S. cerevisiae deletion strains, locus YMR223W, strain ubp8, hits give low values 0.0733 | S. cerevisiae deletion strains, locus YMR231W, strain pep5, hits give low values 0.0731 | S. cerevisiae deletion strains, locus YMR263W, strain SAP30, hits give low values 0.057 | S. cerevisiae deletion strains, locus YMR307W, strain GAS1, hits give low values 0.101 | S. cerevisiae deletion strains, locus YNL067W, strain RPL9B, hits give low values 0.0516 | S. cerevisiae deletion strains, locus YNL071W, strain lat1, hits give low values 0.0698 | S. cerevisiae deletion strains, locus YNL128W, strain TEP1, hits give low values 0.0643 | S. cerevisiae deletion strains, locus YNL153C, strain GIM3, hits give low values 0.0512 | S. cerevisiae deletion strains, locus YNL183C, strain NPR1, hits give low values -0.00339 | S. cerevisiae deletion strains, locus YNL209W, strain ssb2, hits give low values 0.0648 | S. cerevisiae deletion strains, locus YNL233W, strain BNI4, hits give low values 0.0545 | S. cerevisiae deletion strains, locus YNL248C, strain rpa49, hits give low values 0.0607 | S. cerevisiae deletion strains, locus YNL250W, strain rad50, hits give low values 0.0707 | S. cerevisiae deletion strains, locus YNL271C, strain bni1, hits give low values 0.0672 | S. cerevisiae deletion strains, locus YNL298W, strain CLA4, hits give low values 0.0667 | S. cerevisiae deletion strains, locus YNL307C, strain MCK1, hits give low values 0.0744 | S. cerevisiae deletion strains, locus YNL322C, strain KRE1 (second series), hits give low values 0.0728 | S. cerevisiae deletion strains, locus YNL322C, strain KRE1, hits give low values 0.0468 | S. cerevisiae deletion strains, locus YNR049C, strain mso1, hits give low values 0.0631 | S. cerevisiae deletion strains, locus YNR052C, strain pop2, hits give low values 0.0629 | S. cerevisiae deletion strains, locus YOL006C, strain TOP1, hits give low values 0.108 | S. cerevisiae deletion strains, locus YOL147C, strain pex11, hits give low values 0.0586 | S. cerevisiae deletion strains, locus YOR001W, strain rrp6, hits give low values 0.072 | S. cerevisiae deletion strains, locus YOR061W, strain CKA2, hits give low values 0.045 | S. cerevisiae deletion strains, locus YOR069W, strain VPS5, hits give low values 0.046 | S. cerevisiae deletion strains, locus YOR070C, strain gyp1, hits give low values 0.0611 | S. cerevisiae deletion strains, locus YOR080W, strain dia2, hits give low values 0.0794 | S. cerevisiae deletion strains, locus YOR083W, strain WHI5, hits give low values 0.0648 | S. cerevisiae deletion strains, locus YOR106W, strain vam3, hits give low values 0.0647 | S. cerevisiae deletion strains, locus YOR136W, strain idh2, hits give low values 0.0779 | S. cerevisiae deletion strains, locus YOR144C, strain elg1, hits give low values 0.0585 | S. cerevisiae deletion strains, locus YOR184W, strain ser1, hits give low values 0.0845 | S. cerevisiae deletion strains, locus YOR231W, strain MKK1, hits give low values 0.105 | S. cerevisiae deletion strains, locus YOR265W, strain rbl2, hits give low values 0.0654 | S. cerevisiae deletion strains, locus YOR270C, strain vph1, hits give low values 0.0804 | S. cerevisiae deletion strains, locus YOR290C, strain snf2, hits give low values 0.062 | S. cerevisiae deletion strains, locus YOR316C, strain cot1, hits give low values 0.0632 | S. cerevisiae deletion strains, locus YPL051W, strain arl3, hits give low values 0.0645 | S. cerevisiae deletion strains, locus YPL055C, strain LGE1, hits give low values 0.0675 | S. cerevisiae deletion strains, locus YPL078C, strain atp4, hits give low values 0.0648 | S. cerevisiae deletion strains, locus YPL106C, strain sse1, hits give low values 0.0892 | S. cerevisiae deletion strains, locus YPL240C, strain hsp82, hits give low values 0.0586 | S. cerevisiae deletion strains, locus YPL241C, strain CIN2, hits give low values 0.0475 | S. cerevisiae deletion strains, locus YPL256C, strain CLN2, hits give low values 0.126 | S. cerevisiae deletion strains, locus YPR119W, strain clb2, hits give low values 0.0705 | S. cerevisiae deletion strains, locus YPR141C, strain kar3, hits give low values 0.0755 | S. cerevisiae deletion strains, locus YPR163C, strain tif3, hits give low values 0.074 | S. cerevisiae deletion strains, locus YPR167C, strain met16, hits give low values 0.0659 | S. cerevisiae deletion strains, strain wtn01, hits give low values 0.0707 | S. cerevisiae strains, strain wild type, hits give low values 0.0471
